# Tested on: HepG2
# Experiment: GSK_TCMDC: Percent inhibition of human HepG2 cell line. Test compounds present at 10uM.
# Assay type: functional
row,Compound,Inhibition [%]
1,C=CCN(c1ccc(OC)cc1)S(=O)(=O)c1ccc(Cl)c(C(=O)Nc2cccc(C#N)c2)c1,6
2,O=C(Nc1cccc(-c2cc(-c3c(Cl)cccc3Cl)no2)c1)c1cncc(-c2cccs2)c1,0
3,COc1ccc(S(=O)(=O)NCCC2CCN(CCCCCNC(=O)C=Cc3ccc(Cl)c(Cl)c3)CC2)cc1,36
4,Nc1nccc2ccc(-c3ccsc3)cc12.O=C(O)C(F)(F)F,38
5,CC(=O)NCC(=O)NC1=NC(=N)N(OCc2ccc3ccccc3c2)C(C)(C)N1,66
6,CC(=O)Nc1ccc(OCCCN(Cc2ccccc2C(F)(F)F)c2ccc(C(F)(F)F)c(C#N)c2)c(Cl)c1,5
7,COc1cc(-c2ccc(-c3cnc(N)nc3OC)[nH]2)cc(OC)c1OC,0
8,NC(=O)NC(=O)C=Cc1ccco1,32
9,CCCCCCNC(=O)C1Cc2c([nH]c3ccc(C)cc23)C2(CCN(CCc3ccccc3)CC2)N1 (stereo not given),31
10,CCc1cc(NC2CCN(C)CC2)nc(Nc2ccc(C)cc2)n1,3
11,CCC(C)Oc1ccc2nc(N)nc(N)c2c1Cl (stereo not given),57
12,CN(C)CCN1CCN(Cc2cccc(-c3csc(-c4nc5ccccc5[nH]4)c3)c2)CC1.O=C(O)C(F)(F)F,28
13,Br.CC1(C)NC(N)=NC(=N)N1OCCCOc1cccc2ccccc12,67
14,O=[N+]([O-])c1cccc(S(=O)(=O)N2CCN(CC(O)COc3ccc(-c4ccccc4)cc3)CC2)c1 (stereo not given),11
15,CC(C)CCN1CCCN(Cc2cccc(NC(=O)c3ccc(-c4ccccc4)cc3)c2)CC1.O=C(O)C(F)(F)F,27
16,CCOC(=O)c1c(C)n(-c2ccccc2)c2ccc(O)cc12,0
17,O=C(/C=C/c1ccc(Cl)c(Cl)c1)NC1CCC(CN2CCC(c3nc4ccccc4n3CCCO)CC2)CC1 (stereo not given),28
18,Cc1cc(Oc2ccc(-n3ccnc3)cc2)nc(N2CCN(CCCN3CCCC3)CC2)n1.O=C(O)C(F)(F)F,5
19,O=C(O)C(F)(F)F.c1cc(CN2CCC(CCN3CCCCC3)CC2)cc(-c2csc(-c3nc4ccccc4[nH]3)c2)c1,89
20,Cc1ccccc1C1CCN(C2CCC(NC(=O)c3ccc(-c4ccccc4)s3)CC2)CC1 (stereo not given),26

row,Compound,Inhibition [%]
1,CCn1c(-c2nonc2N)nc2c(-c3cccc(NC(=O)Nc4ccccc4Cl)c3)ncc(OCCCN)c21.O=C(O)C(F)(F)F,2
2,CCCC(=O)NC(c1ccc(C)cc1)c1ccc2cccnc2c1O (stereo not given),52
3,O=C(O)C(F)(F)F.OCCN1CCN(Cc2cccc(-c3ccc(-c4nc5cc(C(F)(F)F)ccc5[nH]4)s3)c2)CC1,42
4,COC(=O)Cc1ccc(N)c2ccccc12.Cl,2
5,Cc1cccc(Nc2nccc(NCC(O)c3cccc(C(F)(F)F)c3)n2)c1 (stereo not given),25
6,COc1cc2nc(SCC(C)C)n(CCCn3ccnc3)c(=N)c2cc1OC,15
7,COc1cc(C=CC(=O)N2CCN(Cc3cccc(C)c3)CC2)ccc1OCc1c(C)noc1C,8
8,Cc1cccc2nc(-c3cccc(-c4cccc(NC(=O)CC5NC(=O)c6ccccc65)c4)c3)[nH]c12 (stereo not given),8
9,COc1ccc(-c2cc(C(=O)Nc3ccc(CCCN(C)Cc4ccc(OC)c(OC)c4)cc3)c3ccccc3n2)cc1,40
10,COc1ccc(CNCc2ccccc2)cc1-c1ccc(S(=O)(=O)NCCN2CCCC2)cc1.O=C(O)C(F)(F)F,38
11,Cl.N#Cc1ccc2c(c1)CCN(CCC1CCC(NC(=O)Nc3ccncc3)CC1)C2 (stereo not given),6
12,COc1ccc2ncc(F)c([C@@H](O)CN3CCC(NCc4cc5c(cn4)OCCO5)CC3)c2c1.Cl,0
13,Brc1cccc(Nc2nccc(Nc3ccc(Oc4ccccc4)cc3)n2)c1.Cl,0
14,O=C(NCCc1ccccc1)N(Cc1ccccc1-c1cccc(CNCc2ccc3c(c2)OCO3)c1)C1CCN(Cc2ccccc2)CC1.O=C(O)C(F)(F)F,29
15,O=C(Nc1ccc(Cl)cc1)c1ccc(CN2CCCN(Cc3ccsc3)CC2)cc1.O=C(O)C(F)(F)F,48
16,CCNc1cc(C)nc(Nc2ccc(NC(=O)c3ccccc3Cl)cc2)n1,48
17,Clc1ccc(CNc2nc(NCCc3c[nH]cn3)nc(NC3CCCCC3)n2)cc1,0
18,CCOc1ccc2nc3cc(NC(=O)c4ccco4)ccc3c(N)c2c1,36
19,CCCCn1c(N)c(N(Cc2ccco2)C(=O)C=Cc2cc(OC)c3c(c2)OCCO3)c(O)nc1=O,4
20,O=C(c1ccccc1NN=C1C(=O)N(c2ccccc2)N=C1c1ccccc1)N1CCOCC1,0
